# Bioassay records deposited in PubChem BioAssay by National Center for Advancing Translational Sciences (NCATS).
# Most compounds without a hit are left out; they make up all but 2.8% or so of the library.
# POLB inh – qHTS Assay for Inhibitors of DNA Polymerase Beta; 340,000 tested, 1.3% active; Potency, µM (highest dose often 114 µM), for the others: at the top dose activity change, negative = inhibition, actives largely listed as inhibitors; Pol beta primer extension/strand displacement, fluorescence kinetic; AID 485314, 2010; P06746; note: potency is the fitted concentration of half-maximal effect; % is set by controls: 0 for no effect and ±100 for the full control effect
#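 Enzyme-only controls used 10 nM Pol beta; buffer lacking enzyme served as negative control. Compound preincubated 15 min, then 50 nM substrate added; 0 and 10 min reads at room temperature.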
# Pol eta inh – qHTS for Inhibitors of Polymerase Eta | DNA polymerase eta (Homo sapiens), Q9Y253 | recombinant Pol eta, fluorescent DNA replication assay | Potency, µM (titrated, usually from 114 µM), inactives show at the highest dose activity change, negative = inhibition, most hits filed as inhibitors | 390,000 tested, 1.2% active | AID 588591, 2011; note: potency is the fitted concentration of half-maximal effect; % is set by controls: 0 for no effect and ±100 for the full control effect
#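 Pol eta (10 nM) was preincubated with compounds for 15 min at room temperature, after which fluorescent replication substrate (50 nM final) was added to start the reaction. Fluorescence was read kinetically at 0 and 10 min.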
# Pol kappa inh – qHTS for Inhibitors of Polymerase Kappa; purified Pol kappa, fluorescent DNA synthesis assay, 10 min; Potency, µM (series often up to 107 µM), inactives show at the highest dose activity, negative = inhibition, usual class: inhibitors; 400,000 tested, 0.53% active; note: potency is the fitted concentration of half-maximal effect; % is set by controls: 0 for no effect and ±100 for the full control effect
# Target sequence (Q9UBT6 whole entry, looked up): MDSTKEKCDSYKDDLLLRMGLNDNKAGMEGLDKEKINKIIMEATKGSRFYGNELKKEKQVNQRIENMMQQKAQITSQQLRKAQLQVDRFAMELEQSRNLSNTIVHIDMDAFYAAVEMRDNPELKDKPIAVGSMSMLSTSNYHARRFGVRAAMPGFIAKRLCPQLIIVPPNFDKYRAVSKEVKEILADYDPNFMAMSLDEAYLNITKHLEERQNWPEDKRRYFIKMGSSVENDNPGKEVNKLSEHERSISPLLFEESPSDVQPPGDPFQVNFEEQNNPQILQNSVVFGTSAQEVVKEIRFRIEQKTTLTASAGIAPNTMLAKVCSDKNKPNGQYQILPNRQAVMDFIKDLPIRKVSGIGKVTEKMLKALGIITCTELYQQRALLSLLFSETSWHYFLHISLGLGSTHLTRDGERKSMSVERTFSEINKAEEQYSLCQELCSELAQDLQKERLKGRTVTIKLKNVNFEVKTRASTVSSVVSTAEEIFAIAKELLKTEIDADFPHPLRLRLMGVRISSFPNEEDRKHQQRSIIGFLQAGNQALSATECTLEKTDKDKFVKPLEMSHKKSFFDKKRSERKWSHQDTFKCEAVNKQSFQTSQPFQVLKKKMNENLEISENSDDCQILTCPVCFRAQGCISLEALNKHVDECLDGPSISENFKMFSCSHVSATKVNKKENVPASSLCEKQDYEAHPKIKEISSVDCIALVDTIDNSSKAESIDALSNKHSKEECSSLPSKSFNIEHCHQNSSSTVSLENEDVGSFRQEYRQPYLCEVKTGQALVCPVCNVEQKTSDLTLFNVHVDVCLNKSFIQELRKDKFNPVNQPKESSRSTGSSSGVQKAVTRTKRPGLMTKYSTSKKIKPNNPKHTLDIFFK
#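 Kinetic fluorescence readout at 0 and 10 min followed reaction start with substrate at 50 nM final. Beforehand, enzyme (10 nM Pol kappa) stood 15 min with compound at room temperature; buffer-only wells were negative controls.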
# PI5P4K alpha inh – qHTS for Inhibitors of phosphatidylinositol 5-phosphate 4-kinase (PI5P4K). PI5P4Kalpha enzyme, ADP-Glo luminescence, 60 min; hits give low values. Phosphatidylinositol 5-phosphate 4-kinase type-2 alpha (Homo sapiens), P48426. max response, %. 330,000 tested, 1.2% active. AID 652105, 2013; active = max response of -50% or lower; inconclusive = between -30% and -50%; inactive = -30% or higher; note: value at the top dose of about 77 µM; % is set by controls: 0 for no effect and ±100 for the full control effect
#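 qHTS, 1536-well: enzyme/substrate mix, compound by pin tool, 5 microM ATP final; RT 60 min; ADP-Glo reagents 1 (45 min) then 2 (30 min); luminescence.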
# WRN inhibitor – qHTS for Inhibitors of WRN Helicase. AID 651768, 2012. Potency, µM (titrated, usually from 114 µM), for inactives: top-dose activity change, negative = inhibition, actives largely listed as inhibitors. 360,000 tested, 0.46% active. WRN helicase unwinding, fluorescent forked duplex, kinetic. Bifunctional 3'-5' exonuclease/ATP-dependent helicase WRN (Homo sapiens), Q14191; note: potency is the fitted concentration of half-maximal effect; % is set by controls: 0 for no effect and ±100 for the full control effect; nearly all actives have a fitted effect of over 55% in size
#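 WRN at 20 nM final was preincubated with compound for 15 min at room temperature; reaction started with 100 nM forked duplex oligonucleotide carrying fluorophore and quencher plus 2 mM ATP (final). Unwinding followed kinetically by red fluorescence (ex 525/em 598 nm).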
# POLI inh – qHTS for Inhibitors of Polymerase Iota; DNA polymerase iota (Homo sapiens), Q9UNA4; Pol iota fluorescent replication assay, 10 min; Potency, µM (highest dose often 115 µM), for the others: at the top dose activity, negative = inhibition, actives largely listed as inhibitors; 390,000 tested, 1% active; note: potency is the fitted concentration of half-maximal effect
#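 Fluorescent replication assay read twice, at 0 min and 10 min after adding 50 nM (final) substrate. Enzyme (10 nM) and compounds were first incubated 15 min at room temperature; enzyme-free buffer wells were negative controls.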
# * hit, by the source's call; ? = inconclusive; nt = not tested or not shown; ! = repeats disagree; [ ] = dose if it differs, or a comment. Unless noted, calls come from the whole dose curve; as a rule, active = well fitted curve in the direction sought with a large enough effect; inconclusive = small, poorly fitted or top-dose-only effect, or another doubt; inactive = no such curve, though single readings can be large; an effect the other way counts as inactive or inconclusive.
SMILES,POLB inh,Pol eta inh,Pol kappa inh,PI5P4K alpha inh,WRN inhibitor,POLI inh
CN(C)CCOC(=O)c1ccc2[nH]c3c(c2c1)CSCC3,15%,-18%,-6%,-10,-9%[11.6 µM],115%
O=C(CSc1nc2ccsc2c(=O)n1Cc1ccccc1)NCc1ccco1,6%,-11%,-2%,nt,-3%,42%
Cc1ccc(C(=O)CCS(=O)(=O)c2ccc(Br)cc2)cc1,19%,-17%,-13%,-1,-1%,22%
CNC(=S)N/N=C/c1ccc(-c2cccc(C(=O)O)c2)o1,-13%,-10%,-24%,?,-20%,48%
O=C(Nc1cccc(-c2nc3cccnc3s2)c1)C1c2ccccc2Oc2ccccc21,-15%,8.9µM*,-6%,3,-27%[11.6 µM],-74%
CC(C)=NNc1cnnc2ccc([N+](=O)[O-])cc12,nt,nt,nt,-69*,-11%[57.1 µM],nt
COc1ccc(Cl)c(Cn2cnc3c(cnn3C(C)(C)C)c2=O)c1F,nt,nt,8%,nt,nt,6%
Cc1cc(C)c2c(=O)n(CC(=O)Nc3ccc(Cl)cc3)sc2n1,-12%,-7%,-5%,-64*,0%,-12%
COc1cc(/C=C/C(=O)OCC(=O)NCc2ccco2)ccc1OC(F)F,17%,-15%,-7%,4,-16%,22%
COc1ccc(/C=N/NC(=O)c2cc(C(C)(C)C)[nH]n2)cc1COc1ccc(F)cc1F,4%,-16%,-8%,-7,-6%,89µM*
CC(C)c1cccc(-c2ccc3c(c2)S(=O)(=O)c2cccc(C(=O)NCc4ccco4)c2C3=O)c1,nt,40µM*,?,-23,-11%[11.6 µM],?
Cc1cccc(Cc2c(C)nc3nc(SCC(=O)NCc4ccco4)nn3c2C)c1,?,1%,-5%,0,-1%,40%
COc1cccc(-c2cc(NC=O)c3ncc(-c4ccc(C(C)=O)cc4)n3c2)c1,nt,nt,nt,-68*,6%[57.1 µM],nt
NC(=O)c1cc([N+](=O)[O-])ccc1NCCc1ccccc1,15%,-7%,-5%,?,-11%,28%
COc1ccc(/[N+]([O-])=C/c2ccco2)cc1,nt,89µM*,-14%,-21,10%,?
CCCCn1c(NC(=O)c2ccccc2Cl)c(C#N)c2nc3ccccc3nc21,0%,20µM*,-10%,-4,-35%,3.5µM*
COc1ccc(-c2nnc(SCC(=O)NCCc3ccc(OC)c(OC)c3)nc2-c2ccc(OC)cc2)cc1,19%,?,-11%,nt,nt,-10%
Cc1ccc(/C=c2\sc3nc(-c4cccs4)nn3c2=O)o1,18µM*,?,?,nt,-4%[11.6 µM],?
COc1cccc(CNS(=O)(=O)c2ccc(S(=O)(=O)N3CCCC3)cc2)c1,20µM*,-4%,4%,-1,-5%,27%
CCCNC(=O)Cn1c(=O)c2cccn2c2cccnc21,0%,-15%,-18%,nt,nt,52%
Cc1ccccc1C1(CCN2CCCCC2)CCOC(C)(C)C1 (stereo not drawn),-7%,-16%,-11%,-2,-17%[57.1 µM],8%
COC(=O)N/N=C/c1cc(N=Nc2ccccc2)ccc1O,-1%,-24%,1%,4,-3%,29%
Cc1ccc(C)c(-n2sc3ccc(F)cc3c2=O)c1,nt,-1%,-9%,-85*,2%,?
CNc1ccccc(C(=O)/C=C/c2ccccc2OC)c1=O,50µM*,14µM*,-17%,?,?,?
O=C1NC(=Nc2ccccc2Cl)S/C1=C\c1cccc([N+](=O)[O-])c1,?,?,-1%,-27,-26%,-13%
SMILES,POLB inh,Pol eta inh,Pol kappa inh,PI5P4K alpha inh,WRN inhibitor,POLI inh
CC1=NN(c2ccccc2)C(=O)C1C(=O)c1cc([N+](=O)[O-])cc([N+](=O)[O-])c1 (stereo not drawn),2%,-4%,-5%,7,-16%,16µM*
COc1ccc(NC(=O)C2=C(C)Nc3ncnn3C2c2ccc[nH]2)cc1 (stereo not drawn),79µM*,?,5%[60.1 µM],nt,nt,?
O=C(O)c1ccc2[nH]c3c(c2c1)CSCC3,?,8.9µM*,?,-9,-25%,-18%
Cc1[nH]n(C(N)=S)c(=O)c1N=Nc1ccc([N+](=O)[O-])cc1Cl,29%,-24%,-14%,-24,-18%,40µM*
CCSS(=O)(=O)c1cccc2cccnc12,1%,0%,-6%,-84*,32µM*,-2%
O=c1oc2ccc(F)cc2c2c1C1O[C@](c3ccsc3)(Cc3c1ccc1ccccc31)O2,10µM*,nt,nt,nt,nt,nt
O=C1[C@H](Cc2ccccc2)NC/C=C\C[C@@H](c2ccc(Cl)cc2)N1Cc1ccccc1,nt,nt,-1%,nt,nt,-5%
O=C1c2cccc3cccc(c23)C(=O)N1/N=C/c1ccc(O)cc1O,?,?,-29%,-11,0%,17%
O=C1OC2(c3ccccc31)c1cc(I)c(O)c(I)c1Oc1c2cc(I)c(O)c1I,nt,nt,27µM*,nt,nt,nt
CCOc1ccccc1CNc1ccc(O)cc1,3%,50µM*,-15%,?,-23%,7.1µM*
CCCCNC(=O)C1(C)CCCCCN1Cc1cccc2c(OC)cc(C(=O)OCC)cc12 (stereo not drawn),nt,nt,nt,4,-12%,nt
COc1ccc(/C=C/C(=O)NCCSCc2ccco2)cc1OC,-14%,-29%,-40%,-2,-23%[57.1 µM],71µM*
O=c1cc(/C=C/c2c(F)cccc2Cl)[nH]c2ccccc12,27%,11µM*,-10%,-1,-27%[57.1 µM],13%
O=C(NC1CC1)C1CCN(S(=O)(=O)c2cc(Cl)ccc2Cl)CC1,-26%,-19%,0%,4,-6%,4%
COc1ccc(C(=O)NC2=NCCS2)cc1S(=O)(=O)N1CCOCC1,nt,-14%,nt,1,-7%,nt
COc1ccc(-c2csc(C(C#N)=C(O)CSc3nccn3C)n2)cc1OC,nt,45µM*,-25%,2,?,14µM*
COc1ccc(N2CC(c3nc(-c4ccccc4C)no3)CC2=O)cc1Cl (stereo not drawn),-23%,-26%,-5%,nt,nt,22%
